{"source": "the supplement of paper PMC12024529", "note": "“And” between values parts separate entries of the source, which are not always exact repeats. Identical values can stand only once.", "data": [{"system": "HEK293 WT BDD-FVIII-Gluc", "assay": "secreted FVIII-Gluc luciferase Z-score vs DMSO control; higher = more FVIII-Gluc secretion", "settings": "5 µM", "method": "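Natural plant-compound library (480 compounds, ST catalogue IDs) screened on HEK293 cells stably expressing WT BDD-FVIII-Gaussia luciferase fusion at 5 µM. Secreted Gluc activity in the medium is given as a Z-score relative to DMSO controls.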", "values": [{"compound": "COc1ccc(-c2coc3cc(OC4OC(CO)C(O)C(O)C4O)cc(O)c3c2=O)cc1", "note": "(centres undefined)", "secreted FVIII-Gluc luciferase Z-score": -0.0597}, {"compound": "COc1cc2c(Cc3c4c5c(cc(OC)c(OC)c5c5c(OC)c(OC)ccc35)CCN4C)c3c4c(cc(OC)c(OC)c4c2cc1OC)CCN3C", "secreted FVIII-Gluc luciferase Z-score": -0.165}, {"compound": "COc1cc2ccc(=O)oc2c(O)c1O", "secreted FVIII-Gluc luciferase Z-score": 0.185}, {"compound": "CC1=C(C2=C(C)C(C(C)C)C3=C(C(=O)C(O)C3O)C2O)C(O)C2=C(C(O)C(O)C2=O)C1C(C)C", "note": "(centres undefined)", "secreted FVIII-Gluc luciferase Z-score": -0.542}, {"compound": "Cc1c(C(=O)O)c(O)cc2c1C(=O)c1c(O)c([C@H]3O[C@H](CO)[C@@H](O)[C@H](O)[C@H]3O)c(O)c(O)c1C2=O", "secreted FVIII-Gluc luciferase Z-score": "0.527 and 0.738"}, {"compound": "OC[C@H]1O[C@@H](n2cnc3c(NCc4ccco4)ncnc32)[C@H](O)[C@@H]1O", "secreted FVIII-Gluc luciferase Z-score": -1.03}, {"compound": "CC(=O)N1C=C(C2CCCCN2)CCC1", "note": "(centres undefined)", "secreted FVIII-Gluc luciferase Z-score": 0.76}, {"compound": "COc1ccc2c(OC)c3ccoc3nc2c1OC", "secreted FVIII-Gluc luciferase Z-score": 0.816}, {"compound": "Cc1cc2c(C(C)C)c(O)c(O)c3c2c(c1-c1c(C)cc2c(C(C)C)c(O)c(O)c4c2c1OC4N)OC3N", "note": "(centres undefined)", "secreted FVIII-Gluc luciferase Z-score": -0.0294}, {"compound": "O=c1c(O)c(-c2ccc(O)cc2O)oc2cc(O)cc(O)c12", "secreted FVIII-Gluc luciferase Z-score": 0.571}, {"compound": "NC(=O)NCCC[C@H](N)C(=O)O", "secreted FVIII-Gluc luciferase Z-score": -0.102}, {"compound": "N[C@@H](CSCC(=O)O)C(=O)O", "secreted FVIII-Gluc luciferase Z-score": 0.103}, {"compound": "COc1ccc2c(c1OC)C(=O)O[C@@H]2[C@H]1c2c(cc3c(c2OC)OCO3)CCN1C", "secreted FVIII-Gluc luciferase Z-score": -0.0362}, {"compound": "COc1ccc(C2CC(=O)c3c(O)cc(OC4OC(COC5OC(C)C(O)C(O)C5O)C(O)C(O)C4O)cc3O2)cc1O", "note": "(centres undefined)", "secreted FVIII-Gluc luciferase Z-score": 0.438}, {"compound": "CC1=C(C/C=C(\\C)CCCC(C)CCCC(C)CCCC(C)C)C(=O)c2ccccc2C1=O", "note": "(centres undefined)", "secreted FVIII-Gluc luciferase Z-score": 0.33}, {"compound": "COc1ccc2cc1Oc1ccc(cc1)C[C@H]1c3cc(c(OC)cc3CCN1C)Oc1c(OC)c(OC)cc3c1[C@H](C2)N(C)CC3", "secreted FVIII-Gluc luciferase Z-score": 0.132}, {"compound": "COC(=O)CC[C@@H](C)[C@H]1CC[C@H]2[C@@H]3CC[C@@H]4C[C@H](O)CC[C@]4(C)[C@H]3C[C@H](O)[C@]12C", "secreted FVIII-Gluc luciferase Z-score": 0.392}, {"compound": "COc1ccc(-c2coc3ccc(OC4OC(COC(C)=O)C(OC(C)=O)C(OC(C)=O)C4OC(C)=O)c(OC(C)=O)c3c2=O)cc1", "note": "(centres undefined)", "secreted FVIII-Gluc luciferase Z-score": -0.543}, {"compound": "C1CCN2C[C@H]3C[C@H](CN4CCCC[C@@H]34)[C@H]2C1", "secreted FVIII-Gluc luciferase Z-score": 1.26}, {"compound": "Nc1ccn(C2CC(O)C(COP(=O)(O)O)O2)c(=O)n1", "note": "(centres undefined)", "secreted FVIII-Gluc luciferase Z-score": 0.357}, {"compound": "COc1c2ccoc2cc2oc(=O)ccc12", "secreted FVIII-Gluc luciferase Z-score": 0.335}, {"compound": "COc1ccc2c3c1OC1C(O)C=CC(C=C2)C31CCN(C)C", "note": "(centres undefined)", "secreted FVIII-Gluc luciferase Z-score": -0.171}, {"compound": "O=c1[nH]cnc2c1ncn2C1OC(CO)C(O)C1O", "note": "(centres undefined)", "secreted FVIII-Gluc luciferase Z-score": -0.0892}, {"compound": "CCCCCCCCCCCC1=C(O)C(=O)C=C(O)C1=O", "secreted FVIII-Gluc luciferase Z-score": 0.529}, {"compound": "COC(=O)C1C2CC3c4[nH]c5cc(OC)ccc5c4CCN3CC2CC(OC(=O)c2cc(OC)c(OC)c(OC)c2)C1OC", "note": "(centres undefined)", "secreted FVIII-Gluc luciferase Z-score": -0.436}, {"compound": "CC1OC(OCC2OC(Oc3c(-c4ccc(O)c(O)c4)oc4cc(O)cc(O)c4c3=O)C(O)C(O)C2O)C(O)C(O)C1O", "note": "(centres undefined)", "secreted FVIII-Gluc luciferase Z-score": -0.909}, {"compound": "CC(C)=CCC/C(C)=C\\COc1c2ccoc2cc2oc(=O)ccc12", "secreted FVIII-Gluc luciferase Z-score": -0.466}, {"compound": "COc1cc([C@@H]2c3cc4c(cc3C(OC3OC5COC(C)OC5C(O)C3O)C3COC(=O)[C@@H]32)OCO4)cc(OC)c1O", "note": "(some centres undefined)", "secreted FVIII-Gluc luciferase Z-score": -6.37}, {"compound": "Oc1cc2c(cc1O)[C@H]1c3ccc(O)c(O)c3OC[C@@]1(O)C2", "secreted FVIII-Gluc luciferase Z-score": 0.368}, {"compound": "COc1cc2oc(=O)cc(C)c2cc1OC", "secreted FVIII-Gluc luciferase Z-score": 0.58}, {"compound": "OCC1(O)OC[C@H](O)[C@@H](O)[C@@H]1O", "note": "(some centres undefined)", "secreted FVIII-Gluc luciferase Z-score": 0.437}, {"compound": "COc1cc(CNC(=O)CCCC/C=C/C(C)C)ccc1O", "secreted FVIII-Gluc luciferase Z-score": -0.484}, {"compound": "O=C1CC(c2ccc(O)cc2)Oc2cc(O)cc(O)c21", "note": "(centres undefined)", "secreted FVIII-Gluc luciferase Z-score": -0.524}, {"compound": "O=c1cc(-c2cccc(O)c2)oc2c(O)c(O)ccc12", "secreted FVIII-Gluc luciferase Z-score": -0.194}, {"compound": "COc1cccc(-c2cc(=O)c3cc(O)ccc3o2)c1", "secreted FVIII-Gluc luciferase Z-score": 0.695}, {"compound": "CC1(C)S[C@@H]2[C@H](NC(=O)C(N)c3ccccc3)C(=O)N2[C@H]1C(=O)O", "note": "(some centres undefined)", "secreted FVIII-Gluc luciferase Z-score": -0.57}, {"compound": "Cc1c(C)c2c(c(C)c1O)CC[C@@](C)(CCC[C@H](C)CCC[C@H](C)CCCC(C)C)O2", "secreted FVIII-Gluc luciferase Z-score": 0.497}, {"compound": "N=C(N=C(N)N)N1CCOCC1", "secreted FVIII-Gluc luciferase Z-score": 0.384}, {"compound": "COc1c(O)cc2oc3cc(O)c(CC=C(C)C)c(O)c3c(=O)c2c1CC=C(C)C", "secreted FVIII-Gluc luciferase Z-score": 0.316}]}]}
